Compound activity: PubChem BioAssay, several laboratories
PolyA inhibitor = blocks polyadenylation in yeast reporter cells; S. cerevisiae SKY197-pL101 polyadenylation reporter, beta-gal luminescence; efflux-impaired pdr1/pdr3 knockout yeast; score 100 = 6 SD above DMSO; activity score, % at 12 µM; AID 1875; actives 0.02% (n = 300,000);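 active = lowest replicate activity score at least 50, where 100 means six control SD above control mean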;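 note: yeast exposed to compound for 9 h at 30 °C; higher score means more reporter readthrough which indicates perturbed polyadenylation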
NALP1 yeast inh = blocks the NALP1 inflammasome reconstituted in yeast; S. cerevisiae NALP1/ASC/caspase-1 growth, X-gal OD620, 72 h; inhibition, % at 10 µM; actives 0.61% (n = 280,000); AID 2071; in the data active = inhibition mostly above about 24%, no sharp cut-off; inactive = mostly below about 32%
ZTA counter = ZTA (EBV) inhibition in EBNA-1 counter-screen | P03206 | ZTA-DNA binding, fluorescence polarization | inhibition, % at 11 µM | actives 0.15% (n = 320,000); in the data active = inhibition above about 33%
Target sequence (P03206 whole entry, looked up): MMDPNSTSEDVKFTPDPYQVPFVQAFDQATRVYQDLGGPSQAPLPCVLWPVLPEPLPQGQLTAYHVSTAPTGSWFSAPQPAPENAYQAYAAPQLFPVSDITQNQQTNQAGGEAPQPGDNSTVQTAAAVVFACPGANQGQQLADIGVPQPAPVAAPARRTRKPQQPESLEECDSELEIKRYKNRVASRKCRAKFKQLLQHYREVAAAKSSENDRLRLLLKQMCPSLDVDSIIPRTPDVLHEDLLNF
dFosB act = activators of mouse delta FosB homodimer | purified delta FosB, TAMRA-CDK5 oligo fluorescence polarization; percent of positive-control signal above neutral wells | activation, % at 25 µM | actives 0.99% (n = 340,000);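 active = mean activation above about 17%, with every replicate also reaching it, limit read from the data, passing the limit was not always enough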
NALP3 yeast inh = NALP3 inhibition in yeast; Yeast reconstituted NLRP3/ASC/caspase-1, beta-gal luminescence, 24 h; inhibition, % at 10 µM; actives 0.39% (n = 330,000);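 active = inhibition of 50% or more; inactive = inhibition below 50%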
EBNA-1 inh = blocks EBNA-1 binding to DNA; EBNA-1 DNA binding, fluorescence polarization; inhibition, % at 14.8 µM; actives 0.34% (n = 300,000); in the data active = inhibition above about 28%
NALP3 confirm = NALP3 inhibition confirmation in yeast; actives 81% (n = 1,300); shares compounds with NALP3 yeast inh; yeast expressing human NALP3, luminescence; inhibition, % at 10 µM; in the data active = inhibition above about 48%
Casp1-ASC yeast = counter-screen for NALP3 inhibitors: yeast caspase-1-ASC; shares compounds with NALP3 yeast inh; yeast expressing Caspase-1-ASC, luminescence counter screen; inhibition, % at 10 µM; actives 66% (n = 1,000)
NALP3 retest = confirmation retest of NALP3 inhibitors in yeast; shares compounds with NALP3 yeast inh; yeast expressing human NALP3, luminescence read-out; inhibition, % at 10 µM; actives 53% (n = 1,000); AID 488794
Each line names hits and unclear results; the compound was inactive in the other large screens (follow-up assays come after a bar, where shown). Only some compounds are listed: those with a hit (about 2.2% of all), similar ones and a draw of the others. Cut-off read from the data, not from the text of the source, unless noted: active = inhibition above about 50%; inactive = the rest.

COc1ccc(-c2nc3ccccc3s2)cc1O	NALP3 yeast inh 73 | NALP3 confirm 46 | Casp1-ASC yeast 73 | NALP3 retest 64
CC(=O)Nc1ccc(O)c(-c2nc3ccccc3s2)c1	NALP3 yeast inh 56 | NALP3 confirm 67
O=C(Nc1ccc2c(c1)OCCO2)c1cccc(C(=O)Nc2ccc3c(c2)OCCO3)c1	none
Cc1ccccc1-c1cc(C(=O)NCc2cccc(Br)c2)nn1CC1CC(c2cccc([N+](=O)[O-])c2)=NO1 (configuration not stated)	none (no result: PolyA inhibitor, NALP1 yeast inh, ZTA counter, EBNA-1 inh)
CCSc1nsc(NC(=O)Nc2cccc(F)c2)n1	NALP3 yeast inh 50 | NALP3 confirm 78 | Casp1-ASC yeast inactive | NALP3 retest 85
C=C1/C=C(\C)[C@](C)(O)C[C@H](O)CC(=O)[C@H](O)[C@@H](O)[C@H](C)C[C@H](C)OC(=O)/C(C)=C/CC/C=C/[C@@H]2O[C@H]2C[C@H](C)C1	NALP3 yeast inh 83.2 (no result: PolyA inhibitor, NALP1 yeast inh, ZTA counter, dFosB act, EBNA-1 inh) | NALP3 confirm 88.7
COC(=O)COc1ccc(-c2ccc(F)cc2)cc1C=O	NALP3 yeast inh 55.7 | NALP3 confirm 55.3 | Casp1-ASC yeast 57.6 | NALP3 retest inactive
O=C(Nc1nnc(CCc2ccccc2)s1)c1ccccc1	NALP3 yeast inh 51.0 | NALP3 confirm 70.3 | Casp1-ASC yeast inactive | NALP3 retest inactive
Cc1ccc(NC(=O)c2ncn(CCCNCC(C)c3ccccc3)n2)cc1C (configuration not stated)	none (no result: PolyA inhibitor, NALP1 yeast inh, ZTA counter, NALP3 yeast inh, EBNA-1 inh)
CC1=NN(C(=O)c2ccc(C)cc2)C(O)(C(F)(F)OC(F)(F)F)C1 (configuration not stated)	NALP3 yeast inh 53 | NALP3 confirm 54 | Casp1-ASC yeast inactive | NALP3 retest inactive
COc1ccccc1NC(=O)CS(=O)(=O)c1cn(CC(=O)N2CCCC2)c2ccccc12	none
CCN(CC)CCCN(C(=O)c1ccc(Br)cc1)c1nc(-c2ccc(OC)cc2)cs1	PolyA inhibitor inconclusive
CNc1nc(N)c([N+](=O)[O-])c(Nc2cccc(F)c2)n1	NALP3 yeast inh 74.6 | NALP3 confirm 86.5 | Casp1-ASC yeast 77.8 | NALP3 retest 56.3
CN(CC(=O)Nc1ccccc1Cl)C(=O)COC(=O)c1nc(Cl)c(Cl)c(Cl)c1Cl	none
O=C(NCCCCNC(=O)c1ccc(Cl)s1)c1ccc(Cl)s1	none
NCCc1nnc(SCc2ccccc2Cl)o1	NALP3 yeast inh 73 | NALP3 confirm 73 | Casp1-ASC yeast 70 | NALP3 retest 72
CSc1nsc(SCC(=O)NCc2ccc(C)cc2)n1	NALP3 yeast inh 50.6 (no result: ZTA counter, EBNA-1 inh) | NALP3 confirm 62.1 | Casp1-ASC yeast inactive | NALP3 retest inactive
NC(=O)CC(NC(=O)Cc1ccc(Br)cc1)c1ccc(N2CCC(Cc3ccccc3)CC2)c([N+](=O)[O-])c1 (configuration not stated)	NALP3 yeast inh 51.3 (no result: NALP1 yeast inh) | NALP3 confirm 79.9 | Casp1-ASC yeast inactive | NALP3 retest inactive
CN(CC(=O)Nc1ccccc1Cl)C(=O)COC(=O)CSc1ccc(Cl)cc1	none (no result: PolyA inhibitor, NALP1 yeast inh, EBNA-1 inh)
COc1ccccc1C(=O)Nc1nnc(-c2ccco2)s1	NALP3 yeast inh 55.5 | NALP3 confirm 57.0 | Casp1-ASC yeast 68.1 | NALP3 retest 54.7
NS(=O)(=O)c1ccc(CCNC(=O)C2CCCCC2)cc1	none
CCN(CC)c1ccc(Nc2nc(Cl)ncc2Br)cc1	NALP3 yeast inh 54 | NALP3 confirm 64 | Casp1-ASC yeast 54 | NALP3 retest inactive
Cc1ccc(NC(=O)Cc2csc(-c3ccccc3)n2)cc1F	NALP3 yeast inh 62 | NALP3 confirm inactive | Casp1-ASC yeast 53 | NALP3 retest 60
COc1cc(NC(=O)CN2C(=O)C(=O)N(C3CCCC3)C2=O)cc(OC)c1	none (no result: PolyA inhibitor, NALP1 yeast inh, EBNA-1 inh)
O=C(NCCNCCO)c1c(O)c2cccc3c2n(c1=O)CCC3	NALP3 yeast inh 53 | NALP3 confirm 63 | Casp1-ASC yeast inactive | NALP3 retest inactive
N#CCCN(Cc1ccccc1)C(=O)c1nccnc1C(=O)O	none
O=C(COc1ccccc1)NC1CCCCCCC1	none
Cc1ccc(/C=N/N(C)S(=O)(=O)c2ccc(C)cc2)cc1	NALP3 yeast inh 51.1 | NALP3 confirm 58.1 | Casp1-ASC yeast 58.0 | NALP3 retest inactive
Cc1ccc(CC2S/C(=N/N=C/c3ccco3)NC2=O)cc1 (configuration not stated)	none
